Measurements published in PubChem BioAssay (Tox21).
“And” between values parts separate entries of the source, which are not always exact repeats. Equal values may be shown once. Records with an inconclusive call do not appear. A call without a number means that no potency is given here. The source made the active and inactive calls. Unless noted, calls follow the shape of the dose curve; as a rule, active = well fitted curve in the direction sought with a large enough effect in the repeat runs; inconclusive = weak or mixed curves; inactive = no such curve, though single readings can be large; an effect the other way counts as inactive or inconclusive.

Assays:
[1] = qHTS assay for small molecule agonists of the p53 signaling pathway (AID 651631; calls by dose curve; also: nearly all actives have a fitted effect of over 15% in size)
Summary of the method: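 p53RE-bla HCT-116 cells; compounds 16 h, 37 °C; LiveBLAzer B/G FRET substrate 2 h RT; fluorescence intensity read-out, qHTS format.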

[2] = qHTS assay for small molecules that induce genotoxicity in human embryonic kidney cells expressing luciferase-tagged ATAD5 (AID 651632); also: nearly all actives have a fitted effect of over 15% in size
Summary of the method: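 Cells were seeded at 2,000 per well, dosed with compound, and incubated 16 hr at 37C in 5% CO2. Luciferase activity was then quantified after a 30 min room-temperature incubation with Amplite.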

[3] = qHTS assay for small molecule agonists of the p53 signaling pathway - cell viability (AID 651633; calls by dose curve;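 also: p53RE-bla HCT reporter cells with a stable beta-lactamase p53 reporter; series mostly up to about 83 µM; nearly all actives have a fitted effect of over 30% in size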)
Summary of the method: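 Viability counter-read: CellTiter-Glo luminescence (30 min, room temperature) in the same p53RE-bla plates. These plates had been exposed to compounds for 16 h at 37 C.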

[4] = qHTS assay for small molecules that induce genotoxicity in human embryonic kidney cells expressing luciferase-tagged ATAD5 - cell viability (AID 651634; calls by dose curve; also: nearly all actives have a fitted effect of over 25% in size; also: potency is read from the fitted curve at half-maximal effect)
Summary of the method: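 Cells (HEK293T, luciferase-tagged ATAD5) are seeded at 2,000 per well, dosed with compound or DMSO vehicle, and incubated 15.5 hr at 37C and 5% CO2. CellTiter-Fluor is added for 30 min before fluorescence is measured.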

[5] = qHTS assay for small molecule disruptors of the mitochondrial membrane potential - cell viability (AID 720634; calls by dose curve;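 also: human HepG2 liver cancer cells; series mostly up to about 83 µM; nearly all actives have a fitted effect of over 20% in size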)
Summary of the method: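 Cytotoxicity was measured by ATP quantitation in HepG2 wells that had first been treated with compound for 1 hr and stained with m-MPI dye; CellTiter-Glo incubation was 30 min at room temperature.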

[6] = qHTS assay for small molecule disruptors of the mitochondrial membrane potential (AID 720635); also: potency is read from the fitted curve at half-maximal effect
Summary of the method: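 Mitochondrial membrane potential tracked with Mito-MPS dye, red aggregates (ex 540/em 590 nm) against green monomers (ex 490/em 535 nm). Compound treatment 1 hr at 37C, dye 30 min in HepG2.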

[7] = qHTS assay to test for compound auto fluorescence at 590 nm (red) in HepG2 cells (AID 720674)
Summary of the method: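 Red autofluorescence (Ex/Em 540/590 nm, Rose Bengal sodium equivalents) was measured in HepG2 cells, 2,000 per well in MEM plus 10% FBS, plated overnight at 37 C. Readings were taken 1 hr after adding 23 nL compound or DMSO, at 37 C and 5% CO2.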

[8] = qHTS assay to test for compound auto fluorescence at 535 nm (green) in HepG2 cells (AID 720675)
[9] = qHTS assay to test for compound auto fluorescence at 460 nm (blue) in HEK293 cells (AID 720678)
Summary of the method: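 Blue read-out at excitation 405 nm and emission 460 nm follows overnight compound exposure of HEK293 cells at 37C in 5% CO2. Activity is given as auto fluorescence equivalency to triamterene.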

[10] = qHTS assay to test for compound auto fluorescence at 590 nm (red) in HEK293 cells (AID 720679)
Summary of the method: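 Red channel, Ex/Em 540/590nm; signal expressed as equivalency to Rose Bengal sodium. HEK293, 2,000 cells/well, 10% dialyzed FBS; 23 nL compound pinned after 4-5 hr attachment; overnight 37C/5% CO2 before reading.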

Row | SMILES | Potency [1] | outcome [2] | Potency [3] | Potency [4] | Potency [5] | Potency [6] | outcome [7] | outcome [8] | outcome [9] | outcome [10]
1 | CSCCC=O | inactive | inactive | inactive | inactive | inactive | inactive | inactive | inactive | inactive | –
2 | CC(C)(C)[C@@H](O)[C@@H](Cc1ccc(Cl)cc1)n1cncn1 | inactive | inactive | inactive | inactive | inactive | – | inactive | inactive | inactive | –
3 | CCCCN(CCCC)CCCC | inactive | inactive | inactive | inactive | – | – | inactive | inactive | inactive | –
4 | Cc1cc(C)c(C)cc1C | inactive | inactive | inactive | inactive | – | – | inactive | inactive | inactive | inactive
5 | CC1=C(C)S(=O)(=O)CCS1(=O)=O | inactive | inactive | inactive | inactive | inactive | – | inactive | inactive | inactive | inactive
6 | C/C=C1/CC2C=CC1C2 (stereo not drawn) | inactive | inactive | inactive | inactive | inactive | – | inactive | inactive | inactive | inactive
7 | CCCCCC(N)=O | inactive | inactive | inactive | inactive | inactive | inactive | inactive | inactive | inactive | inactive
8 | CCCCC(CC)COC(=O)CS (stereo not drawn) | inactive | inactive | inactive | inactive | inactive | inactive | inactive | inactive | inactive | inactive
9 | CCCCC(CC)CO (stereo not drawn) | inactive | – | inactive | inactive | inactive | inactive | inactive | inactive | inactive | inactive
10 | CCc1cccc(C)c1N | inactive | inactive | inactive | inactive | inactive | inactive | inactive | inactive | inactive | inactive
11 | Nc1cc([N+](=O)[O-])ccc1O | inactive | inactive | inactive | 24.3 µM (active) | inactive | 27.3 µM (active) | inactive | inactive | inactive | inactive
12 | CCCCCCCCCC | inactive | inactive | inactive | inactive | inactive | inactive | inactive | inactive | inactive | inactive
13 | N[C@@H](Cc1cc(I)c(Oc2cc(I)c(O)c(I)c2)c(I)c1)C(=O)O | inactive | inactive | inactive | inactive | inactive | – | inactive | inactive | inactive | –
14 | Cc1ccc(S(N)(=O)=O)cc1 | inactive | inactive | inactive | inactive | inactive | inactive | inactive | inactive | inactive | inactive
15 | CCOC(=O)NNc1nncc2ccccc12 | inactive | inactive | inactive | inactive | inactive | – | inactive | inactive | inactive | inactive
16 | C=C(C)C(=O)O[C@H]1C[C@@H]2CC[C@@]1(C)C2(C)C | inactive | inactive | inactive | inactive | inactive | inactive | inactive | inactive | inactive | inactive
17 | Oc1cccc2ccccc12 | inactive | inactive | inactive | inactive | – | 28 µM (active) and 19.3 µM (active) | inactive | inactive | inactive | inactive
18 | C[C@H]1C[C@@H]2[C@H]([C@@H](O)C[C@@]3(C)[C@H]2CC[C@]3(O)C(=O)CO)[C@@]2(C)C=CC(=O)C=C12 | inactive | inactive | inactive | inactive | inactive | – | inactive | inactive | inactive | –
19 | CN(C)CCOCCN(C)C | inactive | inactive | inactive | inactive | inactive | – | inactive | inactive | inactive | –
20 | O=C(O)CC(C(=O)O)C(CC(=O)O)C(=O)O (stereo not drawn) | inactive | inactive | inactive | inactive | inactive | inactive | inactive | inactive | inactive | inactive

Row | SMILES | Potency [1] | outcome [2] | Potency [3] | Potency [4] | Potency [5] | Potency [6] | outcome [7] | outcome [8] | outcome [9] | outcome [10]
21 | COc1ccc(Cl)cc1C(=O)NCCc1ccc(S(=O)(=O)NC(=O)NC2CCCCC2)cc1 | inactive | inactive | inactive | inactive | inactive | – | inactive | inactive | inactive | inactive
22 | Cc1cnc(C(=O)NCCc2ccc(S(=O)(=O)NC(=O)NC3CCCCC3)cc2)cn1 | inactive | inactive | inactive | inactive | inactive | – | inactive | inactive | inactive | inactive
23 | O=c1[nH]c(=O)n([C@H]2CCCO2)cc1F | inactive | – | inactive | inactive | inactive | inactive | inactive | inactive | inactive | inactive
24 | O=c1[nH]c(=O)n([C@H]2C[C@H](O)[C@@H](CO)O2)cc1Br | inactive | inactive | inactive | inactive | inactive | inactive | inactive | inactive | inactive | inactive
25 | CC(C)CC(=O)CC(C)C | inactive | inactive | inactive | inactive | inactive | inactive | inactive | inactive | inactive | inactive
26 | O=C(O)c1ccc2c(c1)C(=O)OC2=O | inactive | inactive | inactive | inactive | inactive | inactive | inactive | inactive | inactive | inactive
27 | COc1cc(Cc2cnc(N)nc2N)cc(OC)c1OC | inactive | inactive | inactive | – | inactive | inactive | inactive | inactive | inactive | –
28 | O=P(OC(CCl)CCl)(OC(CCl)CCl)OC(CCl)CCl | inactive | inactive | inactive | inactive | inactive | 61.1 µM (active) | inactive | inactive | inactive | inactive
29 | CCCCCCCCCCCCCCCO | inactive | inactive | inactive | inactive | – | – | inactive | inactive | inactive | inactive
30 | c1c[nH]cn1 | inactive | inactive | inactive | inactive | inactive | inactive | inactive | inactive | inactive | inactive
31 | OCCOCCN1CCN(C2=Nc3ccccc3Sc3ccccc32)CC1 | inactive | – | inactive | inactive | inactive | – | inactive | inactive | inactive | inactive
32 | CCCCCCCCCCCCc1ccccc1 | inactive | – | inactive | inactive | inactive | inactive | inactive | inactive | inactive | –
33 | CN(C)CCC(c1ccc(Cl)cc1)c1ccccn1 (stereo not drawn) | inactive | – | inactive | inactive | inactive | inactive | inactive | inactive | inactive | –
34 | O=C(O)c1cc(O)c(O)c(O)c1 | inactive | inactive | inactive | – | inactive | inactive | inactive | inactive | inactive | inactive
35 | OCCOCCOCCO | inactive | inactive | inactive | inactive | inactive | inactive | inactive | inactive | inactive | inactive
36 | CN(C)CCC(c1ccccc1)c1ccccn1 (stereo not drawn) | inactive | – | inactive | inactive | inactive | – | inactive | inactive | inactive | –
37 | C=CCNC(N)=S | inactive | inactive | inactive | inactive | inactive | – | inactive | inactive | inactive | –
38 | FC(F)(F)c1ccc(Cl)c(Cl)c1 | inactive | inactive | inactive | inactive | inactive | inactive | inactive | inactive | inactive | inactive
39 | CC(=O)OCC(=O)[C@@]12N=C(C)O[C@@H]1C[C@H]1[C@@H]3CCC4=CC(=O)C=C[C@]4(C)[C@H]3[C@@H](O)C[C@@]12C | inactive | – | inactive | inactive | inactive | – | inactive | inactive | inactive | inactive
40 | C=CCOC(=O)c1ccccc1C(=O)OCC=C | inactive | inactive | inactive | inactive | inactive | – | inactive | inactive | inactive | –
